This is a sample that favours compounds with a hit; in the whole collection about 8.9% have one here.
MCF10A rereplic = A quantitative high throughput screen for small molecules that induce DNA re-replication in MCF 10a normal breast cells; MCF 10A DNA re-replication, Hoechst nuclear intensity, 48 h; Potency, µM (top dose mostly 46.1 µM), actives largely listed as activators; actives 2.9% (n = 350,000); AID 624296, 2012; note: nearly all actives have a fitted effect of over 50% in size
KB-V1 cytotox = qHTS assay for MDR1-selective chemotherapeutics: Primary screen using the drug-selected MDR subline cells KB-V1; AID 1347076, 2019; Potency, µM (highest dose often 46.1 µM), hits mostly cytotoxic; actives 3.4% (n = 400,000); KB-V1 MDR cells viability, CellTiter-Glo, 72 h; note: nearly all actives have a fitted effect of over 60% in size
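Readout: CellTiter-Glo luminescence, 10 min after addition. Cells: KB-V1 MDR subline, 72 h at 37 degrees C with compound. Analysis: corrected, normalized data fitted to concentration-effect curves.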
D3 antag = qHTS of D3 Dopamine Receptor Antagonist: qHTS; D(3) dopamine receptor (Homo sapiens), P35462; D3R cells, DiscoveRx beta-arrestin luminescence, antagonist mode; stronger effect = lower value; max response, negative = inhibition, %; actives 2.5% (n = 360,000); in the data active = max response below about -50%; inconclusive = no clear call, values can overlap the other calls
Target sequence (P35462 whole entry, looked up): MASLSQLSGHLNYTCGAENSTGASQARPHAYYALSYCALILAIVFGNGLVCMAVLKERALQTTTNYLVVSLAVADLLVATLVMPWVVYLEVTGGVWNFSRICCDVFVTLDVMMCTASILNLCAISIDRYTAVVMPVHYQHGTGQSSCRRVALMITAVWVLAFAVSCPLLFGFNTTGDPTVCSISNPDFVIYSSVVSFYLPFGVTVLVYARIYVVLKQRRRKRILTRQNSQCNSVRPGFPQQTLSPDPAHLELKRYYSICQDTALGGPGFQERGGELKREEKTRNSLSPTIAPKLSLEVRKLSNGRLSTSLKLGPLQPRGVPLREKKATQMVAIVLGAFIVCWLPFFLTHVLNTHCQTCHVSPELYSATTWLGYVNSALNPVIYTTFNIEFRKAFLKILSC
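Cells plated overnight at 1500 cells/well, then exposed to library compounds with dopamine controls for 90 minutes at 37 degrees C. DiscoveRx reagent added for 30–60 minutes at room temperature; luminescence read, quantitative HTS format.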
SW480 rerep = A quantitative high throughput screen for small molecules that induce DNA re-replication in SW480 colon adenocarcinoma cells. AID 624297, 2012. actives 1.8% (n = 340,000). Potency, µM (doses to about 46.1 µM), most hits filed as activators. SW480 DNA re-replication, Hoechst DNA content imaging, 48 h; note: nearly all actives have a fitted effect of over 55% in size
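First, 250 cells per well were seeded. Next, compound or vehicle (23 nL) was pinned in, plates sat 48 hr at 37 C. Finally Hoechst was added for 40 min before fluorescence scanning.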
D3 ag = qHTS of D3 Dopamine Receptor Agonist: qHTS; D3R DiscoveRx beta-arrestin cells, luminescence, 90 min; max activation, %; actives 0.58% (n = 410,000); AID 652048, 2013; in the data active = max activation above about 30%
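Agonist mode: compounds and dopamine controls were applied to plated cells for 90 min at 37 degrees C after an overnight attachment at 1500 cells/well. Luminescent read-out followed 30 - 60 minutes at room temperature with DiscoveRx detection reagent.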
KB-3-1 cytotox = qHTS assay for MDR1-selective chemotherapeutics: Primary screen using the parental adenocarcinoma cell KB-3-1 | Potency, µM (highest dose often 46.1 µM), actives largely listed as cytotoxic | AID 1347075, 2019 | KB-3-1 viability, CellTiter-Glo ATP luminescence, 72 h | actives 1.4% (n = 400,000); note: nearly all actives have a fitted effect of over 60% in size
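Cells are dispensed, compounds pinned in, plates held at 37 °C for 72 h, then CellTiter-Glo is added and luminescence read after 10 minutes. Cell line: parental KB-3-1 in phenol-red-free DMEM, 10% FBS.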
Each line names hits and unclear results; the compound was inactive in the other large screens. Unless noted, calls come from the whole dose curve; as a rule, active = well fitted curve in the direction sought with a large enough effect; inconclusive = small, poorly fitted or top-dose-only effect, or another doubt; inactive = no such curve, though single readings can be large; an effect the other way counts as inactive or inconclusive.

CN(Cc1ccccc1)CC(O)COc1ccc(CNCCc2ccncc2)cc1 (stereo unspecified)	MCF10A rereplic inconclusive, KB-V1 cytotox inconclusive, SW480 rerep 18.4µM
C=C(CCC(=O)c1ccccc1)C(=O)c1ccccc1	MCF10A rereplic 9.2µM, KB-V1 cytotox inconclusive, D3 antag -54, SW480 rerep inconclusive, KB-3-1 cytotox inconclusive
COc1cccc(C(=O)N2CCN(Cc3cc(Br)ccc3OC)CC2)c1	D3 antag -84
COc1ccc(N2CCN(c3oc(/C=C/c4ccc(F)cc4)nc3C#N)CC2)cc1	none (no result: MCF10A rereplic, KB-V1 cytotox, D3 antag, SW480 rerep, KB-3-1 cytotox)
COc1ccc2nc(Cl)cc(Cl)c2c1	none
O=[N+]([O-])c1ccc(S(=O)(=O)Nc2ccc3c(c2)OCCO3)cc1	KB-3-1 cytotox inconclusive
COC(=O)C1=C(C)N(CC2CC2)C(=NCc2cccc(C(F)(F)F)c2)N[C@H]1c1ccccc1	MCF10A rereplic inconclusive
COc1cccc(N=c2oc3cc(O)ccc3cc2C(=O)NCC2CCCO2)c1 (stereo unspecified)	MCF10A rereplic inconclusive, D3 ag 31
O=C(COc1ccccc1)NCC(=O)N/N=C/c1ccc(Cl)cc1	none
O=C(Cc1ccc(F)cc1)Nc1cccc2cccnc12	KB-V1 cytotox 16µM, D3 antag inconclusive
CCOC(=O)N1CCN(S(=O)(=O)/C=C/c2ccccc2)CC1	none
O=C(Nc1cccnc1)c1ccccc1NS(=O)(=O)c1ccc(F)cc1	KB-V1 cytotox 21µM, KB-3-1 cytotox inconclusive
Cc1ccc(CNC(=O)C2CCN(C(=O)c3ccc(-n4ccc5ccccc54)s3)CC2)cc1	none (no result: MCF10A rereplic, D3 antag, SW480 rerep)
COc1ccc(-n2c(-c3ccc(Br)cc3)c[n+]3c2SC(C)C3)cc1 (stereo unspecified)	KB-3-1 cytotox 5.8µM
COc1ccc(CNC(=O)Cn2ccc3cc(S(=O)(=O)N4CCCCC4)ccc32)c(OC)c1	none (no result: MCF10A rereplic, D3 antag, SW480 rerep)
COc1cc(OC)c2c(-c3ccccc3)cc(=O)oc2c1C(CCN1CCCCC1)c1ccc(N(C)C)cc1 (stereo unspecified)	KB-3-1 cytotox inconclusive
Cc1ccc(-c2nc(NC(=O)c3nn(C)cc3[N+](=O)[O-])sc2C)cc1	MCF10A rereplic inconclusive, KB-V1 cytotox inconclusive, KB-3-1 cytotox 4.6µM
Cc1cccc(COc2ccc(-c3cc(C(F)(F)F)n4nc(C)cc4n3)cc2)c1	none (no result: MCF10A rereplic, D3 antag, SW480 rerep)
COc1ccc2ncnc(NCc3cccs3)c2c1-c1ccc2c(c1)OCO2	KB-3-1 cytotox inconclusive (no result: MCF10A rereplic, D3 antag, SW480 rerep, D3 ag)
Clc1ccc(OCCn2cnc3ccccc32)c(Cl)c1	KB-V1 cytotox 16.4µM, KB-3-1 cytotox inconclusive
CC(NC(=O)NC1CCCCC1)C(c1cccs1)N1CCN(c2ccccc2)CC1 (stereo unspecified)	D3 antag -55
COC(=O)c1ccc(COc2ccccc2/C=C(\C#N)C(=O)Nc2c(C)cccc2C)cc1	MCF10A rereplic 8.2µM, KB-V1 cytotox inconclusive, KB-3-1 cytotox inconclusive
CCOc1ccccc1CNc1ccc2cc(S(=O)(=O)N3CCC(C)CC3)ccc2n1	none (no result: MCF10A rereplic, D3 antag, SW480 rerep)
c1ccc(Cn2c[n+](Cc3ccccc3)c3ccccc32)cc1	KB-3-1 cytotox 23µM

Assay outcomes (PubChem BioAssay)
